Where “and” joins values, the source holds several entries; their conditions need not be identical. Equal values may be shown once. About 83,000 compounds went through this panel and 20% of them were active in at least one assay; those are over-represented in the sample as a whole.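 Step 1: grow cells in 96-well plates. Step 2: add test compound at a single concentration. Step 3: incubate 48 h. Step 4: record percent growth.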 Some compounds were tested as several samples or in several runs, with calls that do not always agree. Calls of active or inactive are those of the source. The calls were made as follows: active = growth percent below 10; inactive = the rest.
How the values were obtained:
Experiment in all cases: NCI-60 one-dose screen, 48 h (100 = growth as untreated, 0 = no growth, -100 = all killed)
HT29 colon = conditions: 10 µM unless noted
SNB-75 CNS = conditions: 10 µM unless noted
SNB-19 CNS = conditions: 10 µM unless noted
U251 CNS = conditions: 10 µM unless noted
PC-3 prostate = conditions: 10 µM unless noted
SK-MEL-5 melanoma = conditions: 10 µM unless noted
UACC-62 melanoma = conditions: 10 µM unless noted
LOX IMVI melanoma = conditions: 10 µM
SK-MEL-28 melanoma = conditions: 10 µM unless noted
SK-MEL-2 melanoma = conditions: 10 µM unless noted
SN12C renal = conditions: 10 µM unless noted
UO-31 renal = conditions: 10 µM unless noted
TK-10 renal = conditions: 10 µM unless noted
ACHN renal = conditions: 10 µM unless noted
CAKI-1 renal = conditions: 10 µM unless noted
A498 renal = conditions: 10 µM unless noted
CCRF-CEM leukemia = conditions: 10 µM unless noted
MOLT-4 leukemia = conditions: 10 µM unless noted
HCT-15 colon = conditions: 10 µM unless noted
EKVX NSCLC = conditions: 10 µM unless noted

Row | Compound | growth (HT29 colon) | growth (SNB-75 CNS) | growth (SNB-19 CNS) | growth (U251 CNS) | growth (PC-3 prostate) | growth (SK-MEL-5 melanoma) | growth (UACC-62 melanoma) | growth (LOX IMVI melanoma) | growth (SK-MEL-28 melanoma) | growth (SK-MEL-2 melanoma) | growth (SN12C renal) | growth (UO-31 renal) | growth (TK-10 renal) | growth (ACHN renal) | growth (CAKI-1 renal) | growth (A498 renal) | growth (CCRF-CEM leukemia) | growth (MOLT-4 leukemia) | growth (HCT-15 colon) | growth (EKVX NSCLC)
1 | Nc1ccc(C(=O)/C=C/c2ccccc2)cc1 | 96.5% (inactive) | 104% (inactive) | 91.3% (inactive) | 91.8% (inactive) | 74.1% (inactive) | 102% (inactive) | 97% (inactive) | 84.9% (inactive) | 113% (inactive) | 91.6% (inactive) | 98.4% (inactive) | 62.1% (inactive) | 85.2% (inactive) | 105% (inactive) | 98.5% (inactive) | 101% (inactive) | 58.7% (inactive) | 75.4% (inactive) | – | –
2 | Cc1cc(Br)c2nsnc2c1[N+](=O)[O-] | – | – | 52.9% (inactive) | – | 49% (inactive) | – | 56.5% (inactive) | 8.37% (active) | 63.3% (inactive) | – | 29.4% (inactive) | 40.2% (inactive) | 36% (inactive) | 36.2% (inactive) | -34.5% (active) | 99.2% (inactive) | 20.1% (inactive) | 39.4% (inactive) | 27.4% (inactive) | 106% (inactive)
3 | Oc1ccc2ccccc2c1N=Nc1ccccn1 | – | 59.1% (inactive) | 53.4% (inactive) | 30.5% (inactive) | – | 23.7% (inactive) | 29.8% (inactive) | 6.2% (active) | 40.7% (inactive) | – | 35.4% (inactive) | – | 6% (active) | – | 11.7% (inactive) | 79.9% (inactive) | – | 11.4% (inactive) | 26.9% (inactive) | 22.2% (inactive)
4 | Cc1cc2cccnc2c2ncccc12 | 19.7% (inactive) | 2.75% (active) | 34.1% (inactive) | 17.2% (inactive) | 47.3% (inactive) | 3.03% (active) | 0.859% (active) | 14.8% (inactive) | 32.2% (inactive) | 6.1% (active) | 22.4% (inactive) | 27% (inactive) | 11.9% (inactive) | 18.2% (inactive) | 12.6% (inactive) | 23.6% (inactive) | -11.8% (active) | 5.73% (active) | – | 40.2% (inactive)
5 | O=C(/C=C/C(Cl)(Cl)Cl)Nc1ccc(Cl)cc1 | 94.7% (inactive) | 110% (inactive) | – | 100% (inactive) | 104% (inactive) | 90.8% (inactive) | 98.5% (inactive) | -69.8% (active) | – | 84.6% (inactive) | 101% (inactive) | -78% (active) | 129% (inactive) | 104% (inactive) | 101% (inactive) | 101% (inactive) | 73.2% (inactive) | 84.2% (inactive) | – | 94.2% (inactive)
6 | O=C(O)c1cccc2cccc(-c3c4ccc(=O)c(O)c-4oc4c(O)c(O)ccc34)c12 | 103% (inactive) | 89.6% (inactive) | 98.1% (inactive) | 99.5% (inactive) | 92.3% (inactive) | 94.6% (inactive) | – | 90% (inactive) | 97.6% (inactive) | 96.8% (inactive) | 91% (inactive) | 66.6% (inactive) | 110% (inactive) | 92.3% (inactive) | 90.2% (inactive) | 104% (inactive) | 94.7% (inactive) | 82.2% (inactive) | – | –
7 | CC1(C)CCCC2=C1C(=O)N(SC(Cl)(Cl)Cl)C2=O | 93.5% (inactive) | 96.9% (inactive) | 91.2% (inactive) | 93.8% (inactive) | 89.5% (inactive) | 98% (inactive) | 96.1% (inactive) | 83.9% (inactive) | 99.4% (inactive) | – | – | 79.1% (inactive) | 88.2% (inactive) | – | 92.4% (inactive) | 120% (inactive) | 40.5% (inactive) | 21% (inactive) | – | –
8 | CN1CSC(=S)N(Cc2ccccc2)C1 | 24.9% (inactive) | 98.1% (inactive) | – | 100% (inactive) | 95.4% (inactive) | – | 85.8% (inactive) | 11.3% (inactive) | 120% (inactive) | 73.3% (inactive) | – | 69.5% (inactive) | 28.6% (inactive) | – | 80% (inactive) | 145% (inactive) | 59.3% (inactive) | 64.5% (inactive) | – | 118% (inactive)
9 | CC(C)=C1C=C2CC[C@@H]3[C@](C)(CCC[C@@]3(C)C(=O)O)[C@H]2CC1 | 108% (inactive) | – | 98.1% (inactive) | 96.2% (inactive) | 97.3% (inactive) | 96.8% (inactive) | 102% (inactive) | 85.5% (inactive) | 107% (inactive) | 109% (inactive) | 106% (inactive) | – | 93.2% (inactive) | 104% (inactive) | 99.6% (inactive) | 109% (inactive) | 106% (inactive) | 96.6% (inactive) | – | 93.4% (inactive)
10 | O=C1Nc2ccc(Br)cc2C1=O | – | 92.7% (inactive) | 101% (inactive) | 98.5% (inactive) | 92.8% (inactive) | 101% (inactive) | 90.4% (inactive) | 87.4% (inactive) | 108% (inactive) | 117% (inactive) | 97% (inactive) | 78.9% (inactive) | 131% (inactive) | 101% (inactive) | 100% (inactive) | 107% (inactive) | 93.5% (inactive) | 95.9% (inactive) | – | 101% (inactive)
11 | NNc1cccc([N+](=O)[O-])c1 | 99.6% (inactive) | – | 107% (inactive) | 89% (inactive) | – | 109% (inactive) | 77.2% (inactive) | 76.6% (inactive) | 115% (inactive) | 98% (inactive) | 102% (inactive) | 83.1% (inactive) | 98% (inactive) | 88.7% (inactive) | 56% (inactive) | 83% (inactive) | 38.1% (inactive) | 25.3% (inactive) | – | 79.9% (inactive)
12 | CCOc1ccc(NC(=O)/C(=N\N)C(C(=O)OC)c2nc3ccc(Cl)cc3[nH]c2=O)cc1 (stereo not given) | – | – | – | – | – | – | 79.7% [100 µM] (inactive) and 57.3% [100 µM] (inactive) | – | – | – | – | – | – | – | – | – | – | – | – | –
13 | CCCCCCCCCCCCCCCCCC1=NCCCN1CCO | 101% (inactive) | 105% (inactive) | 101% (inactive) | 98.2% (inactive) | 95.9% (inactive) | 103% (inactive) | – | 96.4% (inactive) | 108% (inactive) | 111% (inactive) | 96.8% (inactive) | 93.4% (inactive) | 116% (inactive) | 112% (inactive) | 105% (inactive) | – | 97.4% (inactive) | 102% (inactive) | – | –
14 | Oc1c(Cl)cc(Cl)cc1C(c1cc(Cl)cc(Cl)c1O)C(Cl)(Cl)Cl | 7.53% (active) | -7.64% (active) | 19.2% (inactive) | 4.24% (active) | -7.63% (active) | -38.8% (active) | 11.8% (inactive) | 0.701% (active) | 30.4% (inactive) | -33.9% (active) | 0.98% (active) | – | 13% (inactive) | – | – | -26.6% (active) | 8.74% (active) | 3.86% (active) | – | –
15 | OC(c1cc(-c2ccc(C(F)(F)F)cc2)nc(C(F)(F)F)c1)C1CCCCN1 (stereo not given) | – | 18.6% (inactive) and -18% (active) and 46.3% (inactive) | 33.4% (inactive) and 37% (inactive) and 53.7% (inactive) | -89% (active) and -95.4% (active) and -62% (active) | -29.2% (active) and -43.2% (active) and 17% (inactive) | – | 0.644% (active) and -95.1% (active) and 69.5% (inactive) | -55.2% (active) and -97.5% (active) and -80.7% (active) | -76.1% (active) and -93.1% (active) and 45.2% (inactive) | -61% (active) and 21.8% (inactive) | -50.3% (active) and -86.4% (active) and 28.5% (inactive) | 15.4% (inactive) and -59.3% (active) and 30.6% (inactive) | -57.8% (active) and -14.4% (active) and 50.3% (inactive) | -24% (active) and 0.945% (active) and 24.3% (inactive) | -7.29% (active) and -52.3% (active) and 45.9% (inactive) | 28% (inactive) and -60.5% (active) and 46.4% (inactive) | 0.247% (active) and -56.8% (active) and 17% (inactive) | -21.7% (active) and -2.33% (active) | – | –
16 | O=C1C=CC(=O)N1C1CCCCCCCCCCC1 | – | 79.4% (inactive) | 97.1% (inactive) | – | 86.9% (inactive) | 92.9% (inactive) | – | – | 91% (inactive) | 84.2% (inactive) | – | – | 71.5% (inactive) | 50.1% (inactive) | 43.5% (inactive) | 113% (inactive) | -11% (active) | 6.51% (active) | – | –
17 | CCCCCCCCCCCC[n+]1ccc2ccccc2c1 | 0.914% (active) | -21% (active) | -19.8% (active) | -53.5% (active) | -34.1% (active) | -93.7% (active) | -62.1% (active) | -75% (active) | -28.6% (active) | -24.7% (active) | -18.4% (active) | -23.8% (active) | -46.7% (active) | – | 40.9% (inactive) | 77.6% (inactive) | 3.12% (active) | -25.9% (active) | – | –
18 | O=C(c1ccccc1)C(Br)[N+](=O)[O-] (stereo not given) | 90.5% (inactive) | 86.3% (inactive) | 102% (inactive) | 84.2% (inactive) | 89.4% (inactive) | – | 89.8% (inactive) | 80.5% (inactive) | 106% (inactive) | 97.5% (inactive) | 103% (inactive) | 80.8% (inactive) | – | 86.8% (inactive) | 93% (inactive) | 101% (inactive) | 24.8% (inactive) | 20.6% (inactive) | – | 96.5% (inactive)
19 | CCCCCCCCCCCCSC(=N)N | -64.4% (active) | – | 69% (inactive) | -10.1% (active) | 33% (inactive) | 38.5% (inactive) | 107% (inactive) | -70.8% (active) | 52.7% (inactive) | – | – | -27.2% (active) | 87.4% (inactive) | – | -7.66% (active) | 80.8% (inactive) | -22.8% (active) | -37.1% (active) | – | –
